From the supplement of paper PMC12669032

test system: Akkermansia muciniphila; test: growth AUC relative to DMSO control (median of replicates) (fraction); higher = more growth (less inhibition), active = hit call of the paper; details: 20 µM; 24 h;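 active = AUC reduced over 20% with Padj below 0.05 in at least 2 of 3 replicates; inactive = otherwise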
Procedure, shortened: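 Gut bacterial monocultures in mGAM were treated with 20 µM compound (1% DMSO) and grown anaerobically at 37 °C in round-bottom 96-well plates from OD600 0.05. OD600 was read hourly for 24 h, with the minimum OD set to 0. Area under the growth curve was normalised to the plate median of solvent-only wells, or to row and column medians on the industrial chemical plate. Each value is the median of three biological replicates, each grown on a separate day.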

| Compound | growth AUC |
| --- | --- |
| CN(C)C(=O)Nc1ccc(Cl)c(Cl)c1 | 0.951 (inactive) |
| CCOC(=O)C1CC(=O)C(=C(O)C2CC2)C(=O)C1 (stereo not drawn) | 1.01 (inactive) |
| COC(=O)C(C)Oc1ccc(Cl)cc1C (stereo not drawn) | 0.866 (inactive) |
| FC(F)(F)C(=NOCC1OCCO1)c1ccc(Cl)cc1 | 1.16 (inactive) |
| NC(=S)Nc1cccc2ccccc12 | 0.997 (inactive) |
| CC(C)c1cc(Oc2ccccc2)cc(C(C)C)c1NC(=S)NC(C)(C)C | 0.863 (inactive) |
| O=[N+](Nc1ccccc1)c1ccccc1 | 0.945 (inactive) |
| Cc1[nH]n(C)c(=O)c1C(=O)c1ccc(C(F)(F)F)cc1S(C)(=O)=O | 0.91 (inactive) |
| O=C=NC1CCC(CC2CCC(N=C=O)CC2)CC1 (stereo not drawn) | 1.05 (inactive) |
| CCc1cccc(C)c1N(COC(C)C)C(=O)CCl | 1.07 (inactive) |
| O=C(Nc1ccc(Cl)cc1C(O)c1ccccc1)c1ccncc1 (stereo not drawn) | 1.04 (inactive) |
| CNC(=O)Nc1nc2ccccc2s1 | 0.957 (inactive) |
| CC(C)CNC(=O)N1CCNC1=O | 1.09 (inactive) |
| C/C=C/C(=O)Oc1c(C(C)CCCCCC)cc([N+](=O)[O-])cc1[N+](=O)[O-] (mixture of isomers) | 1 (inactive) |
| CCOC(=O)NCCOc1ccc(Oc2ccccc2)cc1 | 0.87 (inactive) |
| NC(=O)Cc1cccc2ccccc12 | 1.01 (inactive) |
| NS(=O)(=O)[O-].[NH4+] | 1.11 (inactive) |
| COC(=O)c1ccc(C(=O)OC)cc1 | 0.99 (inactive) |
